This is a sample that favours compounds with a hit; in the whole collection about 0.78% have one here.
CR mimetic SO = yeast age-related superoxide inhibition as caloric restriction mimetic | S. cerevisiae aged cells, superoxide DHE fluorescence; stronger effect = lower value | superoxide response (% of plate mean), % at 10 µM | 330,000 tested, 0.18% active;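 active means superoxide response under a set limit, about three screen SD below normal, cut at about 65% in these data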;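 further: yeast aged for seven days with compound at 30 °C before DHE staining; 100% = average MFI of all compound-treated wells on the plate with controls excluded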
PolyA inhibitor = inhibitors of polyadenylation in S. cerevisiae. S. cerevisiae SKY197-pL101 polyadenylation reporter, beta-gal luminescence; efflux-impaired pdr1/pdr3 knockout yeast; score 100 = 6 SD above DMSO. activity score, % at 12 µM. 300,000 tested, 0.02% active;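 active means lowest replicate activity score at least 50, where 100 means six control SD above control mean; inconclusive means lowest score under 50 but half or more replicates reach 50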;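 further: yeast exposed to compound for 9 h at 30 °C; higher score means more reporter readthrough which indicates perturbed polyadenylation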
PKA-R1A act = activates the PKA-R1A holoenzyme complex | PKA-R1A dissociation, Cy5-IP20 fluorescence polarization; scaled: DMSO 0%, 113 µM cGMP 100% | P00514+P68181 | 340,000 tested, 0.083% active | activation, % at 11.4 µM;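 active means percent activation above the mean of all tested compounds plus 3 SD, cut at about 19% in these data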;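 further: higher means more PKAc released from R1A so a rise in polarization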
GASC-1 inh = blocks human GASC-1 demethylase activity | inhibition, % at 2.35 µM | GST-JMJD2C(1-420) H3K9me3 demethylation, DELFIA europium | 330,000 tested, 0.069% active | Q9H3R0 | AID 2099;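 active means more than half of a compound's replicate wells show inhibition beyond 50%, single wells judged on their own value; inconclusive means some, but no more than half, of replicates pass 50% inhibition; inactive means no replicate passes 50% inhibition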;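 further: signal counts dimethyl H3K9 product captured on neutravidin plate; 0% = median of DMSO wells and 100% = 0.3 times that DMSO median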
V-ATPase pHluor = regulators of yeast V-ATPase proton transport; response, % at 10 µM; 350,000 tested, 0.37% active; S. cerevisiae, pHLuorin cytosolic pH fluorescence; in the data active means response mostly above about 7.3%, no sharp cut-off; inactive means mostly below about 5.4%; further: actives read high
PKA-R2B act = activates the human PKA-R2B holoenzyme complex; activation, % at 11.4 µM; AID 504700; PKA-R2B holoenzyme dissociation, Cy5-IP20 fluorescence polarization; R2B truncated from residue 108, S112A mutant; 0% DMSO only, 100% 113 µM cGMP; 340,000 tested, 0.079% active;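 active means activation above a cutoff set at the mean over all compounds plus 3 SD, cut at about 18% in these data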;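 further: higher means more holoenzyme dissociation and a rise in polarization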
Target sequence (P31323 whole entry, looked up, other chains not shown, the tested form may be a part): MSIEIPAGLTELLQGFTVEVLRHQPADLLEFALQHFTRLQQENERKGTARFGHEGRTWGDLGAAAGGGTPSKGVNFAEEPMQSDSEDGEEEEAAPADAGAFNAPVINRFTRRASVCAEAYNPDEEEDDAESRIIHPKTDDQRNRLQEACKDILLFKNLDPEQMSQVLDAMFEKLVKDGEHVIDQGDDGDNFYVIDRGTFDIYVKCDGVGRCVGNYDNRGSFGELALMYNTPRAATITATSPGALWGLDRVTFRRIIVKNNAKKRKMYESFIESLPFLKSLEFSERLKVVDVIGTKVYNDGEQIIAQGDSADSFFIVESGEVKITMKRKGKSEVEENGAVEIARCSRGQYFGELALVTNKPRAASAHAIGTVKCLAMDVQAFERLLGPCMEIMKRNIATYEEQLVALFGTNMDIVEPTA
* hit, by the source's call; ? = inconclusive; / = no result given.

SMILES | CR mimetic SO | PolyA inhibitor | PKA-R1A act | GASC-1 inh | V-ATPase pHluor | PKA-R2B act
CCN(CC)C(=O)Oc1ccc2c(c1)O/C(=C\c1ccco1)C2=O | 99.2 | 59.5* | 0.9 | -16.6 | -1.2 | 4.8
C[C@@H]1O[C@@H](OC[C@H]2O[C@@H](Oc3cc(O)c4c(=O)cc(-c5ccc(O)c(O)c5)oc4c3)[C@H](O)[C@@H](O)[C@@H]2O)[C@H](O)[C@H](O)[C@H]1O | 100.6 | / | -3.6 | 99.6* | 4.1 | 10.2
Cn1ncc(S(=O)(=O)Cc2ccccc2)c(Cl)c1=O | 97.1 | 13.2 | -9.6 | -9.7 | 19.2* | -8.5
CC(C)CN1C(=O)C(=O)N(CC(=O)NC(C)CCc2ccccc2)C1=O (stereo not given) | / | / | -1.4 | / | 1.1 | -13.0
CC(C)(C)c1ccc(C(=O)C2CCCN(C(=O)CN3CCCC3=O)C2)cc1 (stereo not given) | 111.0 | -24.2 | -5.8 | -1.7 | -4.2 | -3.7
CCN(CC(=O)Nc1cc(Cl)ccc1C)C(=O)CSCc1c(C)noc1C | 99.7 | 8.3 | 2.7 | -3.0 | 4.5 | 3.5
Cc1ccc(C(=O)c2no[n+]([O-])c2C(=O)c2ccc(C)cc2)cc1 | 76.9 | 99.6* | -4.1 | 1.9 | 0.3 | -17.6
Cc1[nH]c2ccccc2c1CCNC(=O)CCC(=O)c1ccccc1 | 88.7 | 9.1 | 0.7 | 3.6 | 17.1* | 8.9
O=C(CCCN1CCC(C(=O)c2ccc(F)cc2)CC1)c1ccc(F)cc1 | 95.2 | -4.9 | -0.2 | 2.3 | 0.2 | 2.7
COc1cccc(CN(C(=O)c2cccc(OC)c2)C2CCS(=O)(=O)C2)c1 (stereo not given) | 76.1 | 25.8 | -5.4 | -9.0 | 0.7 | -3.3
C=CCN(CC=C)Cc1c(O)ccc2c1oc(=O)c1ccccc12 | 83.0 | -11.1 | -0.7 | 78.6* | 6.3 | -18.8
CCOC(=O)c1c(C)c(C(=O)Nc2ccccc2)c(C)n1CC | 97.8 | 22.0 | 2.8 | 0.9 | 20.1* | 4.3
CO[C@H]1C=CO[C@@]2(C)Oc3c(C)c(O)c4c(O)c(c5c(c4c3C2=O)NC2(CCN(CC(C)C)CC2)N=5)=NC(=O)C(C)=CC=C[C@H](C)[C@H](O)[C@@H](C)[C@@H](O)[C@@H](C)[C@H](OC(C)=O)[C@@H]1C | 62.0* | 5.3 | / | -21.5 | / | /
c1ccc(Cn2ncc3c(NCc4ccco4)ncnc32)cc1 | 92.8 | 16.7 | 5.4 | 0.2 | 0.1 | 3.6
O=C(CSc1nnc(CNC(=O)c2cccs2)o1)c1ccc(Cl)cc1 | 101.7 | 7.5 | 1.8 | 5.5 | -3.6 | -0.6
Cn1c(SCC(=O)Nc2nc3ccccc3s2)nnc1-c1ccccc1 | 96.5 | / | -1.5 | 9.3 | -1.3 | -6.0
Cc1ccc(NC(=O)Nc2cccs2)cc1 | 105.0 | -1.2 | 0.9 | -43.4 | 23.3* | -5.0
CCCc1nnc(NC(=O)CSc2nnc(-c3ccco3)n2C)s1 | 112.4 | 2.5 | -7.1 | -10.8 | -1.9 | -3.4
CCn1c(=S)[nH]c2c(c1=O)C(C)(C)Cc1ccccc1-2 | / | -38.9 | 4.6 | -0.2 | 13.0* | -8.4
COC(=O)C1C(=O)C2=C(CC1C)NC(C)=C(C(=O)OC(C)C)C2c1ccc(OC)c(O)c1 (stereo not given) | 96.5 | 1.1 | 20.0* | -4.2 | -1.3 | 12.3
O=C(Nc1ccc(Cl)cc1Cl)c1cccc(N2C(=O)C=CC2=O)c1 | 72.0 | -14.1 | -5.1 | 14.0 | 77.9* | -0.1
CC(=O)Nc1ccc(S(=O)(=O)Nc2cc(-c3ccccc3)nn2C)cc1 | 97.1 | -5.5 | / | -3.5 | -3.5 | /
CCC(C)N1CCC2(CC1)N=c1c(c3c4c5c(C)c(O)c3c(O)c1=NC(=O)C(C)=CC=C[C@H](C)[C@H](O)[C@@H](C)[C@@H](O)[C@@H](C)[C@H](OC(C)=O)[C@H](C)[C@@H](OC)C=CO[C@@](C)(O5)C4=O)N2 (stereo not given in full) | 71.6 | / | -5.6 | / | 10.6 | -3.1
C/C(=C\C=C(C#N)C#N)c1cc(C#N)c(N)o1 | / | 58.9* | 4.3 | 8.3 | -0.2 | -6.9
Cc1cc(C)cc(NC(=O)CSc2ccc(-c3ccccn3)nn2)c1 | 108.7 | 8.3 | 1.9 | -0.1 | 1.9 | -1.7
SMILES | CR mimetic SO | PolyA inhibitor | PKA-R1A act | GASC-1 inh | V-ATPase pHluor | PKA-R2B act
COc1ccccc1NC(=O)CSc1nc2[nH]ncc2c(=O)[nH]1 | 91.6 | 0.7 | -4.4 | -2.4 | 4.6 | 4.0
COc1ccc(S(=O)(=O)N(C)c2ccc(C(=O)Nc3cccnc3)cc2)cc1 | 123.3 | -10.7 | -3.4 | 10.0 | -0.6 | 2.3
O=C(N[C@@H](Cc1ccccc1)C(=O)O)c1c(F)c(F)c(F)c(F)c1F | 102.4 | 18.8 | -0.6 | -5.1 | 3.6 | -5.5
O=S(=O)(NCCC1=CCCCC1)c1ccc(F)cc1 | 101.3 | 1.4 | -0.6 | -5.8 | -2.2 | 4.9
C[C@H](CO)N1C[C@H](C)[C@@H](CN(C)S(=O)(=O)c2ccc(F)cc2)Oc2ccc(NC(=O)C3CC3)cc2C1=O | 91.3 | / | -0.8 | 62.0* | 0.8 | -10.9
O=c1[nH]cc(N=Cc2cc(Cl)cc(Cl)c2O)c(=O)[nH]1 | 85.3 | 3.7 | -9.9 | 65.6* | -0.4 | -3.3
CCOc1ccc(NC(=O)CN(C)C(=O)c2c(-c3ccccc3)noc2C)cc1OCC | 84.0 | / | 1.6 | 2.3 | 1.3 | -4.3
COC(=O)Cn1c(=O)cnc2ccccc21 | 106.8 | -6.5 | 0.2 | 2.8 | 1.7 | -7.6
COc1ccc(CNC(=O)CCS(=O)(=O)Cc2cccc(Cl)c2)c(OC)c1 | 106.6 | -1.9 | -1.2 | -8.9 | 14.3* | -7.7
Cn1c(=O)c2cc(S(=O)(=O)NCCC(=O)NCCc3ccc(Cl)cc3)ccc2n(C)c1=O | 92.9 | 6.6 | -8.1 | 0.6 | 22.4* | -2.2
O=C(CNC(=O)c1ccccc1O)N/N=C/c1cc(Br)ccc1OC(=O)/C=C/c1ccco1 | 101.0 | -4.7 | / | 53.7* | / | /
O=C1C=C(c2ccccc2)OC(=O)C1C(=O)c1ccccc1 (stereo not given) | 118.7 | 120.9* | -0.3 | -3.7 | -1.2 | 13.1
COc1ccc(OCC(=O)c2c(O)c3ccccc3oc2=O)cc1 | 105.8 | 10.5 | -1.3 | 2.0 | 15.7* | 3.1
O=C(CN1C(=O)C2C3CC(C(Br)C3Br)C2C1=O)Nc1ccc(C(=O)O)cc1 (stereo not given) | 53.6* | -12.3 | -4.4 | 0.3 | 0.3 | -9.3
Cc1cc(=O)[nH]c(N2CCN(C(c3ccccc3)c3ccccc3)CC2)n1 | 97.4 | -9.3 | 0.8 | -11.0 | 19.3* | 1.5
CCOc1nc(CC(C)C)c2c(c1C#N)CC(C)(C)OC2 | 102.6 | -4.0 | 3.3 | 2.7 | 20.3* | -9.3
Cc1ccc(S(=O)(=O)N2CCCCC2)cc1NC(=O)CSc1ncccn1 | 107.8 | / | 18.3 | 3.6 | -0.5 | 3.3
Cn1c(=O)c(C(=O)NNC(=O)c2ccccc2Cl)c(O)c2ccccc21 | 74.1 | 88.4* | 2.4 | -28.6 | / | 7.3
Cn1c(=O)c2cc(S(=O)(=O)NCCC(=O)Nc3ccc(Cl)cc3)ccc2n(C)c1=O | 101.6 | 5.8 | 1.1 | 4.3 | 10.9 | -1.0
COc1ccc2c(c1)OC13CCCCC1C2C(C(=O)c1ccccc1)C(=O)N3 (stereo not given) | 106.2 | 14.6 | 1.2 | 10.3 | 20.1* | 2.9
O=C1C2C3C=CC(CC3)C2C(=O)N1/N=C/c1ccccc1O (stereo not given) | 96.9 | -13.9 | -8.2 | 2.8 | -1.5 | -3.6
